Results from PubChem BioAssay (NCATS).
Results filed as inconclusive are left out. Entries that show only a call come without a potency. Activity calls are given as the source filed them. Calls follow the shape of the dose curve; as a rule, active = well fitted curve in the direction sought with a large enough effect; inconclusive = small, poorly fitted or top-dose-only effect, or another doubt; inactive = no such curve, though single readings can be large; an effect the other way counts as inactive or inconclusive.

Assays:
[1] = qHTS to identify inhibitors of the type 1 interferon - major histocompatibility complex class I in skeletal muscle: primary screen against the NCATS LOPAC collection (AID 1347405);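 also: lytic HiBiT luminescence reporting HLA-B protein level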; also: potency is read from the fitted curve at half-maximal effect
Method in brief: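 Cells: C25cl48 human myoblasts, HiBiT-tagged HLA-B*08:01, stimulated with IFN-beta 4.0 ng/ml. Compounds are titrated 1:4.3 over 7 points from 46 uM final and incubated 24 hrs; endogenous MHC class I is quantified by HiBiT lytic luminescence.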

[2] = qHTS for inhibitors of adenylyl cyclases using a fission yeast platform: a pilot screen against the NCATS LOPAC library (AID 1347410)
Method in brief: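 S. pombe CHP2027 (AC9-GNAS-PDE4D2) carrying a PKA-repressed fbp1-GFP reporter was exposed to LOPAC compounds (final up to 57 µM) for 18 h at 30C in the dark, in EMM with histidine, lysine and uracil; GFP gain-of-signal read by laser scanning cytometry.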

[3] = Validation qHTS assay for inhibitors of Activation Induced Cytidine Deaminase (AID): UDG Counterscreen signal (AID 1347427)
Method in brief: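 Counterscreen read of UDG activity (2 U/mL, 4/3x) in the FRET deamination format with AID (1 uM, 4/3x), DJC20/DJC23 substrates (250 nM, 4x), 4 h at room temperature. NaOH stop, fluorescence at 560 ex/665 em.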

[4] = target: Single-stranded DNA cytosine deaminase (Homo sapiens) (UniProt Q9GZX7); assay: Validation qHTS assay for inhibitors of Activation Induced Cytidine Deaminase (AID): AID signal (AID 1347429); also: potency is read from the fitted curve at half-maximal effect
Chain of Single-stranded DNA cytosine deaminase (Homo sapiens) (Q9GZX7 whole entry, looked up): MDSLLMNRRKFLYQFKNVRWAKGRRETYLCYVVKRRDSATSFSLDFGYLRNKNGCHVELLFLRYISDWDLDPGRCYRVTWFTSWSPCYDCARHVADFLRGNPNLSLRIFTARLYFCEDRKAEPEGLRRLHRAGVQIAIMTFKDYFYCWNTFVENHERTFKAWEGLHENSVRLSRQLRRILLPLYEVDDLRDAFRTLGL
Method in brief: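 In this coupled qHTS, AID deaminates a FRET-labelled ssDNA substrate in the presence of UDG over 4 hr at room temperature. Compounds span up to 114 uM final.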

[5] = Primary qHTS for inhibitors of La Crosse Virus (LACV) - induced cell death in SH-SY5Y cells (AID 1508616);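 also: top concentration of the series differs between compounds; higher means more rescue of cells from virus-induced death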
Method in brief: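 Readout was luminescence from ATPLite 1step added after a 6-day LACV infection (0.01 MOI) of SH-SY5Y cells that had received pin-transferred compound 24 hr after seeding.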

[6] = target: Calcium and integrin-binding protein 1 (Homo sapiens) (UniProt Q99828); assay: Validation qHTS for Identification of Calcium Integrin Binding protein 1 (CIB1) Competitor (AID 1508618)
Chain of Calcium and integrin-binding protein 1 (Homo sapiens) (Q99828 whole entry, looked up): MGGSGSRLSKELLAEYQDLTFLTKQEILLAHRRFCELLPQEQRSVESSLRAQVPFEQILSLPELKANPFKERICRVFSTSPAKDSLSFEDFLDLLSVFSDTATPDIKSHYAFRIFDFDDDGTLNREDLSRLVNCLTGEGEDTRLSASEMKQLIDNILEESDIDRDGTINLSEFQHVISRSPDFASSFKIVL
Method in brief: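 In this qHTS validation, the LOPAC set (up to 114 uM) was tested for blocking CIB1 binding to a fluorescein-tagged alphaIIb peptide, with FP detection at 480/540 nm.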

[7] = Primary qHTS for small molecule stabilizers of the endoplasmic reticulum resident proteome: Secreted ER Calcium Modulated Protein (SERCaMP) assay (AID 1508630)
Method in brief: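 GLuc-SERCaMP-expressing SH-SY5Y cells, pretreated 16 h with compound, are challenged with thapsigargin to empty ER calcium stores; after 4 h, coelenterazine is added directly to the medium and luminescence is imaged.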

| Structure (SMILES) | Potency [1] | outcome [2] | Potency [3] | Potency [4] | Potency [5] | outcome [6] | Potency [7] |
| --- | --- | --- | --- | --- | --- | --- | --- |
| Nc1nc(Nc2ccccc2)nc2c1ncn2[C@@H]1O[C@H](CO)[C@@H](O)[C@H]1O | inactive | inactive | inactive | inactive | inactive | inactive | inactive |
| O=Nc1ccc2oc(=O)ccc2c1 | inactive | inactive | inactive | inactive | inactive | inactive | inactive |
| OCC1O[C@H](O)C(Cl)C(O)C1O (some centres not stated) | inactive | inactive | inactive | inactive | inactive | inactive | inactive |
| CSc1nc(N)c2ncn([C@@H]3O[C@H](COP(=O)(O)OP(=O)(O)OP(=O)(O)O)[C@@H](O)[C@H]3O)c2n1 | inactive | inactive | inactive | inactive | inactive | inactive | inactive |
| COc1cc2c(CCNC(C)=O)c[nH]c2cc1Cl | inactive | inactive | inactive | inactive | inactive | inactive | inactive |
| CN1CCc2cc(NC(=O)Nc3cccnc3)ccc21 | inactive | inactive | inactive | inactive | inactive | inactive | inactive |
| C[N+]1(C)CCC(OC(=O)C(c2ccccc2)c2ccccc2)CC1 | inactive | inactive | inactive | inactive | inactive | inactive | inactive |
| Fc1cccc(/C=N/N=C/c2cccc(F)c2)c1 | inactive | inactive | inactive | inactive | inactive | inactive | inactive |
| O=c1[nH]c2cc(C(F)(F)F)ccc2n1-c1cc(C(F)(F)F)ccc1O | inactive | inactive | inactive | inactive | inactive | – | inactive |
| NCCCCCCCCCCN | inactive | inactive | inactive | inactive | inactive | inactive | inactive |
| O=[N+]([O-])c1ccc(CSc2ncnc3c2ncn3[C@@H]2O[C@H](CO)[C@@H](O)[C@H]2O)cc1 | inactive | inactive | inactive | inactive | inactive | inactive | inactive |
| Brc1c(Br)c(Br)c2n[nH]nc2c1Br | inactive | inactive | inactive | inactive | inactive | – | inactive |
| CN1CCc2ccccc2Cc2[nH]c3ccccc3c2CC1 | inactive | inactive | inactive | inactive | inactive | – | inactive |
| NC(=O)C(=O)O | inactive | inactive | inactive | inactive | inactive | inactive | inactive |
| O=P(O)(O)C(Cl)(Cl)P(=O)(O)O | inactive | inactive | inactive | inactive | inactive | inactive | inactive |
| NC[C@H]1O[C@@H](n2cnc3c(N)ncnc32)[C@H](O)[C@@H]1O | inactive | inactive | inactive | inactive | inactive | inactive | inactive |
| NCCSSCCN | inactive | inactive | inactive | inactive | inactive | inactive | inactive |
| CSc1ccccc1N1CCN(CCCCCC(=O)NC2CCCc3ccccc32)CC1 (configuration not stated) | inactive | inactive | inactive | inactive | inactive | inactive | inactive |
| C[C@@H](CN1CCC(Cc2ccccc2)CC1)[C@@H](O)c1ccc(O)cc1 | inactive | inactive | inactive | inactive | inactive | inactive | inactive |
| COc1ccc2c(c1)CCC1C2CC[C@@]2(C)C1CC[C@@H]2NCCCCCCN1C(=O)CCC1=O (some centres not stated) | inactive | inactive | inactive | – | – | inactive | inactive |
| CC[C@H]1OC(=O)[C@H](C)C(O[C@H]2C[C@@](C)(OC)[C@@H](O)[C@H](C)O2)[C@H](C)[C@@H](OC2O[C@H](C)C[C@H](N(C)C)[C@H]2O)[C@](C)(O)C[C@@H](C)CN(C)[C@H](C)[C@@H](O)[C@]1(C)O (some centres not stated) | inactive | inactive | – | – | – | inactive | – |
| CC[C@H]1OC(=O)[C@H](C)[C@@H](O[C@H]2C[C@@](C)(OC)[C@@H](O)[C@H](C)O2)[C@H](C)[C@@H](O[C@@H]2O[C@H](C)C[C@H](NC)[C@H]2O)[C@](C)(O)C[C@@H](C)CN(C)[C@H](C)[C@@H](O)[C@]1(C)O | inactive | inactive | – | – | – | inactive | – |
| CCCCCCCCCCCCCCCCCCN(CCCCCCCCCCCCCCCCCC)CCCN(CCO)CCO | inactive | inactive | – | – | – | inactive | – |
| CNC(=O)[C@H]1O[C@@H](n2cnc3c(NCc4ccc(N)cc4)ncnc32)[C@H](O)[C@@H]1O | inactive | inactive | inactive | – | inactive | inactive | inactive |
| N[C@@H](CC(=O)O)C(=O)O | inactive | inactive | inactive | – | inactive | – | – |
| Nc1nc(Cl)nc2c1ncn2[C@@H]1O[C@H](COP(=O)(O)OP(=O)(O)OP(=O)(O)O)[C@@H](O)[C@H]1O | inactive | inactive | inactive | – | – | inactive | inactive |
| OCC1O[C@H]([S-])[C@H](O)[C@@H](O)[C@@H]1O.[Au+] (some centres not stated) | 17.8 µM (active) | inactive | inactive | 12.6 µM (active) | inactive | – | inactive |
| CCOC(=O)C1=C(C)NC(C)=C(C(=O)OCC)C1c1c(F)c(F)c(F)c(F)c1F | 20 µM (active) | inactive | – | – | inactive | – | inactive |
| O=C1NC(O)=NC1(c1ccccc1)c1ccccc1 | inactive | inactive | – | – | – | inactive | – |
